Screens from PubChem.
Shown are actives, neighbours in structure and some others; about 2.8% of the full set was active somewhere.
SENP8 block-1 = human SENP8 protease inhibitors, primary screen, biochemical, fluorescence, Nedd8 protein substrate, uHTS | Sentrin-specific protease 8 (Homo sapiens), Q96LD8 | recombinant SENP8 | inhibition, % at 20 µM | 360,000 compounds, 0.64% hits; in the data active = inhibition mostly above about 40%, no sharp cut-off; inactive = mostly below about 27%
Target sequence (Q96LD8 whole entry, looked up): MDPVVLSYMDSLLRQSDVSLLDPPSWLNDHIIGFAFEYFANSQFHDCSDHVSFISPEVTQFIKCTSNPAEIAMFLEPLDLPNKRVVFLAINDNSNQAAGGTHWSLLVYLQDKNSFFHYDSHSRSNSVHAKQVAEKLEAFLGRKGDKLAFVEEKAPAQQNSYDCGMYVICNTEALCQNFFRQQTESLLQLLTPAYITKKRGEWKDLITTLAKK
SENP6 inh = SENP6 protease inhibitors, primary screen, biochemical, luminescence, uHTS | Recombinant SENP6 catalytic domain, aminoluciferin luminescence | inhibition, % at 10 µM | 330,000 compounds, 1.8% hits;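 active = inhibition above about 50% at the single tested dose, limit read from the data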
SENP8 block-2 = SENP8 protease inhibitors, primary screen, biochemical, luminescence; 330,000 compounds, 1.2% hits; Sentrin-specific protease 8 (Homo sapiens), Q96LD8; inhibition, % at 10 µM; purified SENP8, Z-RLRGG-aminoluciferin cleavage; in the data active = inhibition above about 50%
HSP90 refold inh = HSP90 inhibitors, primary screen, cell lysate, luminescence. Rabbit reticulocyte lysate, luciferase refolding luminescence, 3 h. AID 1789, 2009. Heat shock protein HSP 90 (rabbit reticulocyte lysate; luciferase refolding). inhibition, % at 5.6 µM. 290,000 compounds, 0.91% hits;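 active = inhibition above the screen-wide mean plus 3 SD, computed separately per campaign, cut at about 16% in these data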;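 also: inhibitors lower the luminescence because luciferase stays unfolded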
SENP7 inh = SENP7 protease inhibitors, primary screen, biochemical, luminescence, uHTS; recombinant SENP7, Z-RLRGG-aminoluciferin luminescence, 40 min; inhibition, % at 5 µM; 330,000 compounds, 1.5% hits; AID 434973, 2010;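 active = inhibition above about 50% at the single test dose, limit read from the data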
Target sequence (Q9BQF6 706-1050 limits assumed): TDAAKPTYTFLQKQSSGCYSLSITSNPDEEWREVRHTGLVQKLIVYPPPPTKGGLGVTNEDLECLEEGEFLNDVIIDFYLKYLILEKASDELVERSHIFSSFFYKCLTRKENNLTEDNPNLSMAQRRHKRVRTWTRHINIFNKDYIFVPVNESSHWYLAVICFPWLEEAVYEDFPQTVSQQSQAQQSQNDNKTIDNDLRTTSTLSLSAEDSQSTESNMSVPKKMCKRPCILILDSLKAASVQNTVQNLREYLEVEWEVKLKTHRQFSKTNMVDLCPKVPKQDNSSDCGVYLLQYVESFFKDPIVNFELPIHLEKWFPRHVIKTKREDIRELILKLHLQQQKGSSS
SENP8 conf = human SENP8 protease inhibitors, confirmation, biochemical, Nedd8 protein substrate, single concentration; shares compounds with SENP8 block-1; purified SENP8, Nedd8-AMC/pro-Nedd8 cleavage fluorescence, 30 min; inhibition, % at 25 µM; 1,400 compounds, 15% hits; AID 624319, 2012; in the data active = inhibition mostly above about 39%, no sharp cut-off; inactive = mostly below about 34%
Large screens that a line does not name were inactive (follow-up assays come after a bar, where shown); ! = a repeat was not active.

CC(C)Cc1nc2sc3c(c2c(=O)n1N)CC(C(C)C)OC3 (stereo not given)	none
O=C(/C=C/c1ccccc1F)c1cccc([N+](=O)[O-])c1	none
COc1ccc(C(=O)N/C(=C\c2ccc(-c3cccc([N+](=O)[O-])c3)o2)C(=O)NCCCN2CCOCC2)cc1	SENP8 block-1 35 (no result: SENP6 inh, SENP8 block-2, HSP90 refold inh, SENP7 inh) | SENP8 conf inactive
O=C(O)CSc1nnc(-c2ccc3c(c2)OCO3)o1	none
S=C(Nc1cccc2ccccc12)Nc1cccc2ccccc12	none (no result: SENP6 inh, SENP8 block-2, HSP90 refold inh, SENP7 inh)
Cc1ccc(/C=N/N2C(=S)SC(C)(C)C2N(O)C(=O)Nc2ccc([N+](=O)[O-])cc2)cc1 (stereo not given)	SENP8 block-1 40 | SENP8 conf inactive
Cc1nc([N+](=O)[O-])c(Br)n1CC(=O)c1ccc(Cl)cc1	SENP8 block-1 42 | SENP8 conf inactive
O=C(O)c1ccc(N/N=C/C=C/c2ccc([N+](=O)[O-])o2)cc1	SENP8 block-1 45 | SENP8 conf inactive
Cc1ncc([N+](=O)[O-])n1CCOC(=O)Nc1ccc([N+](=O)[O-])cc1	none
O=C(/C=C/c1ccncc1)c1ccc2c(c1)OCCO2	none
O=C1NC(c2ccc(-c3ccccc3[N+](=O)[O-])o2)C(C(=O)c2ccccc2)C(O)(C(F)(F)F)N1 (stereo not given)	none
COc1ccc(-c2[nH][nH]c(=O)c2NC(=O)c2ccc(C)cc2)cc1	SENP8 block-1 45 (no result: SENP6 inh, SENP8 block-2, HSP90 refold inh, SENP7 inh) | SENP8 conf inactive
CCC1=NN(C(=O)c2ccc([N+](=O)[O-])cc2)C(O)(c2ccccc2)C1 (stereo not given)	SENP8 block-1 50 | SENP8 conf inactive
Cc1[nH][nH]c(=O)c1C(c1c(C)[nH][nH]c1=O)c1cn(Cc2ccc(Cl)c(Cl)c2)c2ccccc12	SENP8 block-1 73 (no result: SENP6 inh, SENP8 block-2, SENP7 inh) | SENP8 conf 68
Cc1ccc(N=Nc2c(N)nn(-c3ccccc3)c2N)cc1	none
CCOC(=O)C1(c2ccccc2)SC(C(=O)OCC)(c2ccccc2)S1 (stereo not given)	none (no result: SENP6 inh, SENP8 block-2, HSP90 refold inh, SENP7 inh)
CCCCN1CC(=O)N2[C@H]3c4cc(OC)ccc4OC[C@@H]3[C@H](C(=O)OCC)[C@]2(C)C1=O	none (no result: HSP90 refold inh)
Cc1ccc2c(c1)c(/C=C/c1cc[n+](C)cc1)c(C)n2C	SENP8 block-1 44 | SENP8 conf inactive
CCc1nnc(NC(=O)c2cc3c(s2)CCCCC3)s1	none
Cc1ccc(NC(=O)CCC(=O)N/N=C/c2ccc([N+](=O)[O-])o2)cc1C	SENP8 block-1 63 | SENP8 conf inactive
COc1cccc(OCCN2CCN(c3ncnc4c3cnn4-c3ccccc3)CC2)c1	none
CSCC[C@H](NC(=O)N1C[C@H]2C[C@@H](C1)c1cccc(=O)n1C2)C(=O)Nc1ccc(NC(C)=O)cc1	SENP8 block-1 46 | SENP8 conf inactive
CC(=O)OCCN(C)c1cc(SC(C)C)c2nonc2c1[N+](=O)[O-]	none
CCOc1cc(C(c2c(C)[nH][nH]c2=O)c2c(C)[nH][nH]c2=O)ccc1OS(=O)(=O)c1ccccc1	SENP8 block-1 44 | SENP8 conf 47
NC(=O)c1ccc(N=Cc2ccc([N+](=O)[O-])s2)cc1	SENP8 block-1 60 (no result: SENP6 inh, SENP8 block-2, SENP7 inh) | SENP8 conf 95
CC1C(=O)Nc2ccccc2N1C(=O)C1CC1 (stereo not given)	none
Cn1cnc2c(=O)[nH]cc([N+](=O)[O-])c21	SENP8 block-1 84 | SENP8 conf 59
O=[N+]([O-])c1ccc(-c2nc(-c3ccncc3)no2)cc1	none
COC1=CC(=O)C(O)=C(CCCCCCC/C=C/CCCCCCCC2=C(O)C(=O)C=C(OC)C2=O)C1=O	none (no result: HSP90 refold inh)
O=C(C1CCC(C(=O)N2CCc3ccccc32)CC1)N1CCc2ccccc21 (stereo not given)	none
CN(C)/C=C/C=C1C(=O)CCCC1=O	SENP8 block-1 49 | SENP8 conf inactive
COc1ccc(N/C=C2\CCOC2=O)cc1	none
CCC(=O)NC(c1cccs1)c1cc([N+](=O)[O-])c2cccnc2c1OC (stereo not given)	SENP8 block-1 96 (no result: SENP6 inh, SENP8 block-2, HSP90 refold inh, SENP7 inh) | SENP8 conf inactive
CC1=NN(C(=O)c2ccccc2Cl)C(O)(c2cccnc2)C1 (stereo not given)	none
CCOc1ccc2[nH]c(=O)c(CN(CCO)C(=O)c3ccc(OC)c(OC)c3)cc2c1	none
O=C(c1ccc2c3n(nc2c1)-c1ccc(Cl)cc1CO3)N1CCOCC1	none (no result: HSP90 refold inh)
Cc1ccc2nc(SCC(=O)NCCc3ccccc3)nc(=O)n2c1	none (no result: HSP90 refold inh)
COc1ccc(CCN=C(N)NS(=O)(=O)c2ccc(OC)cc2)cc1	none
COC/C=C/C1=CC2=CC(=O)C(C)(OC(=O)c3cnc4ccccc4n3)C(=O)C2=CN1C1CC1 (stereo not given)	SENP8 block-1 52 (no result: HSP90 refold inh) | SENP8 conf 53
O=[N+]([O-])c1ccc(N/N=C/c2sc(N3CCOCC3)nc2-c2ccccc2)c(S(=O)(=O)Nc2ccc(Cl)cc2)c1	SENP8 block-1 53 (no result: SENP6 inh, SENP8 block-2, SENP7 inh) | SENP8 conf inactive
O=C(Nc1ccccc1N1CCOCC1)c1cc2ccccc2o1	none
N/C(=N\O)c1ccc([N+](=O)[O-])s1	none
Cc1[nH]n(-c2ccc(F)cc2)c(=O)c1/C=N/c1sc2c(c1C#N)CCCC2	SENP8 block-1 48 | SENP8 conf inactive
N=c1oc2ccccc2cc1C(=O)Nc1ccc(F)cc1	none (no result: SENP6 inh, SENP8 block-2, SENP7 inh)
NS(=O)(=O)c1ccc(N/N=C/c2ccc3c(c2)OCO3)c([N+](=O)[O-])c1	SENP8 block-1 44 | SENP8 conf inactive
CCOC(=O)c1ccc(NC(=O)N2CCc3ccccc3C2)cc1	none
O=C(N/N=C\c1ccc(F)cc1)c1ccc(F)cc1	none
CCCCNC(=S)NNC(=O)c1c(Cl)c(C)nn1C	none
Cn1c(Cc2ccccc2)nnc1SCC(=O)c1cccs1	SENP8 block-1 40 | SENP8 conf inactive
Cc1cc(NS(=O)(=O)c2ccc(NC(=O)C(CC(C)C)N3C(=O)c4ccccc4C3=O)cc2)nc(C)n1 (stereo not given)	SENP8 block-1 42 | SENP8 conf inactive
Cc1cc(NC(=O)CSc2nnc(C3COc4ccccc4O3)n2N)no1 (stereo not given)	SENP8 block-1 42.7 | SENP8 conf inactive
CN(N=Cc1cccc2cccnc12)c1ccc([N+](=O)[O-])cc1[N+](=O)[O-]	SENP8 block-1 41 (no result: SENP6 inh, SENP8 block-2, HSP90 refold inh, SENP7 inh) | SENP8 conf inactive
CCN(CCNS(=O)(=O)c1ccc2c(c1)oc(=O)n2C)c1ccccc1	none
CC1(C)C[C@H]2C3=CCC4[C@@]5(C)CC[C@H](O)[C@](C)(CO)C5CC[C@@]4(C)[C@]3(C)CC[C@@]2(C)[C@H](O)[C@@H]1O (stereo not given in full)	SENP8 block-1 40 (no result: HSP90 refold inh) | SENP8 conf inactive
CSCC[C@H](N)C(=O)N1CCC(C(=O)N[C@H](C(=O)NCc2ccccc2F)C(C)C)CC1	SENP8 block-1 48 | SENP8 conf inactive
O=C(NCCc1cccs1)c1ccc(Cl)c(Cl)c1	none
O=[N+]([O-])c1ccc(C=NNc2ccccc2)cc1	SENP8 block-1 44 (no result: SENP6 inh, SENP8 block-2, HSP90 refold inh, SENP7 inh) | SENP8 conf inactive
COc1cc(/C=C(\C#N)C(=O)N2CCOCC2)ccc1OCc1ccccc1	none
C=CCn1c(N)c(C(=O)OC(C)(C)C)c2nc3ccccc3nc21	none
